The panel holds about 83,000 compounds, 20% with a hit somewhere; the sample as a whole holds those more often.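 For each line, cells grew in 96-well plates with the test compound present at a single concentration for 48 hours.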 Active and inactive are the calls of the source. How the source made its calls: active means growth percent below 10; inactive means the rest.
Columns and labels:
Assay in all cases: NCI-60 one-dose screen, 48 h (100 = growth as untreated, 0 = no growth, -100 = all killed)
Settings in all cases: 10 µM unless noted
DU-145 prostate = tested on: DU-145 prostate
K-562 leukemia = tested on: K-562 leukemia
MALME-3M melanoma = tested on: MALME-3M melanoma
MDA-MB-231 breast = tested on: MDA-MB-231 breast
SF-268 CNS = tested on: SF-268 CNS
SF-295 CNS = tested on: SF-295 CNS
SF-539 CNS = tested on: SF-539 CNS
UACC-257 melanoma = tested on: UACC-257 melanoma
M14 melanoma = tested on: M14 melanoma
HCT-15 colon = tested on: HCT-15 colon
HT29 colon = tested on: HT29 colon
SNB-75 CNS = tested on: SNB-75 CNS
SNB-19 CNS = tested on: SNB-19 CNS
U251 CNS = tested on: U251 CNS
PC-3 prostate = tested on: PC-3 prostate
SK-MEL-5 melanoma = tested on: SK-MEL-5 melanoma
UACC-62 melanoma = tested on: UACC-62 melanoma
LOX IMVI melanoma = tested on: LOX IMVI melanoma
SK-MEL-28 melanoma = tested on: SK-MEL-28 melanoma

Measured: growth

COc1ccc(C(O)c2cc3c(N)c(C(=O)Nc4ccccc4)sc3nc2C)cc1 (configuration not stated)
inactive: MALME-3M melanoma 48.5% | SF-268 CNS 28.3% | UACC-257 melanoma 49.4% | M14 melanoma 14.3% | SNB-19 CNS 24.6% | PC-3 prostate 17.4% | UACC-62 melanoma 19.6% | LOX IMVI melanoma 34.6% | SK-MEL-28 melanoma 68.1%
active: DU-145 prostate 2.39% | K-562 leukemia 3.59% | MDA-MB-231 breast -11.2% | SF-295 CNS -13.3% | SF-539 CNS -25.8% | HCT-15 colon 9.94% | HT29 colon -22% | SNB-75 CNS -7.27% | U251 CNS 5.4% | SK-MEL-5 melanoma -31.9%

Cc1ccc(-c2c(Br)c(OC(=O)CO[C@@H]3C[C@H](C)CC[C@H]3C(C)C)c(-c3ccc(C)cc3C)c(Br)c2OC(=O)CO[C@H]2C[C@@H](C)CC[C@@H]2C(C)C)c(C)c1
inactive: DU-145 prostate 106% | K-562 leukemia 110% | MALME-3M melanoma 106% | MDA-MB-231 breast 96.1% | SF-268 CNS 100% | SF-295 CNS 96.2% | SF-539 CNS 101% | UACC-257 melanoma 98.8% | M14 melanoma 91.5% | HCT-15 colon 99.6% | HT29 colon 103% | SNB-75 CNS 85.6% | SNB-19 CNS 101% | U251 CNS 99.1% | PC-3 prostate 92.8% | SK-MEL-5 melanoma 55.3% | UACC-62 melanoma 102% | LOX IMVI melanoma 94.4%

COc1ccc(C(=O)c2cc3c(N)c(C(=O)Nc4ccc(Br)cc4)sc3nc2C)cc1
inactive: DU-145 prostate 79.5% | K-562 leukemia 71.5% | MALME-3M melanoma 54.3% | MDA-MB-231 breast 66% | SF-268 CNS 50.2% | SF-295 CNS 86.6% | SF-539 CNS 66.2% | UACC-257 melanoma 79.8% | M14 melanoma 74.1% | HCT-15 colon 69.3% | HT29 colon 74.9% | SNB-19 CNS 56.6% | U251 CNS 58.7% | PC-3 prostate 74.2% | SK-MEL-5 melanoma 81.5% | UACC-62 melanoma 73.4% | LOX IMVI melanoma 84.5%
active: SNB-75 CNS -0.922%

CN1CCN(c2ccc(NC3=C(Cl)C(=O)c4ncccc4C3=O)cc2C#N)CC1
active: K-562 leukemia 2.83% | MALME-3M melanoma -69.4% | MDA-MB-231 breast -4.9% | UACC-257 melanoma -46.5% | LOX IMVI melanoma -61.6% | SK-MEL-28 melanoma -50.9%
inactive: DU-145 prostate 86.9% | SF-268 CNS 85.3% | SF-295 CNS 115% | SF-539 CNS 91.6% | M14 melanoma 54% | HCT-15 colon 48.2% | HT29 colon 103% | SNB-75 CNS 81.1% | SNB-19 CNS 96.8% | U251 CNS 56.1% | PC-3 prostate 60.6% | SK-MEL-5 melanoma 97.5% | UACC-62 melanoma 83.4%

CC(=O)Nc1ccc(S(=O)(=O)NC2CCCCC2)cc1
inactive: DU-145 prostate 113% | K-562 leukemia 100% | MALME-3M melanoma 98.1% | MDA-MB-231 breast 97.3% | SF-268 CNS 104% | SF-295 CNS 96.4% | SF-539 CNS 103% | UACC-257 melanoma 95.8% | M14 melanoma 101% | HCT-15 colon 95.9% | HT29 colon 95.4% | SNB-75 CNS 86.3% | SNB-19 CNS 96.2% | U251 CNS 91% | PC-3 prostate 94.6% | SK-MEL-5 melanoma 98.2% | UACC-62 melanoma 91.4% | LOX IMVI melanoma 95.8% | SK-MEL-28 melanoma 98.3%

CCN(CC)CCSCCCNc1c(C)cnc2cc(Cl)ccc12
active: K-562 leukemia 5.33%
inactive: DU-145 prostate 88.2% | MALME-3M melanoma 87% | MDA-MB-231 breast 61.9% | SF-268 CNS 81% | SF-295 CNS 90.5% | SF-539 CNS 71% | UACC-257 melanoma 113% | M14 melanoma 89.5% | HCT-15 colon 76.7% | HT29 colon 54.9% | SNB-75 CNS 85.4% | SNB-19 CNS 104% | U251 CNS 84% | PC-3 prostate 85.1% | SK-MEL-5 melanoma 75.3% | UACC-62 melanoma 93.9% | LOX IMVI melanoma 79.5% | SK-MEL-28 melanoma 87%

CCC(C)C(N)C(=O)NNc1n[nH]c(=S)n1N (configuration not stated)
inactive: DU-145 prostate 109% | K-562 leukemia 102% | MALME-3M melanoma 101% | MDA-MB-231 breast 101% | SF-268 CNS 98.2% | SF-295 CNS 103% | SF-539 CNS 94.7% | UACC-257 melanoma 99.4% | M14 melanoma 100% | HCT-15 colon 103% | HT29 colon 107% | SNB-75 CNS 99.6% | SNB-19 CNS 97.7% | U251 CNS 101% | PC-3 prostate 100% | SK-MEL-5 melanoma 100% | UACC-62 melanoma 101% | LOX IMVI melanoma 101% | SK-MEL-28 melanoma 107%

COc1cc(-c2cc(=O)oc3cc(O)ccc23)c(OC)c2c1OCO2
inactive: DU-145 prostate 101% | K-562 leukemia 90.3% | MALME-3M melanoma 88.7% | MDA-MB-231 breast 93.7% | SF-268 CNS 92.4% | SF-295 CNS 92% | SF-539 CNS 92.1% | UACC-257 melanoma 101% | M14 melanoma 96.5% | HCT-15 colon 92.4% | HT29 colon 102% | SNB-75 CNS 84.9% | SNB-19 CNS 97.4% | U251 CNS 94.6% | PC-3 prostate 80.6% | SK-MEL-5 melanoma 90.6% | UACC-62 melanoma 74.3% | LOX IMVI melanoma 93.8% | SK-MEL-28 melanoma 97%

Cc1ccc2nc3c(cc2c1)CSc1nnc(-c2ccc[nH]c2=S)n1N3
inactive: DU-145 prostate 113% | K-562 leukemia 93% | MALME-3M melanoma 97.7% | MDA-MB-231 breast 93.4% | SF-268 CNS 89.5% | SF-295 CNS 108% | SF-539 CNS 97.3% | UACC-257 melanoma 103% | M14 melanoma 93% | HCT-15 colon 105% | HT29 colon 108% | SNB-75 CNS 91.4% | SNB-19 CNS 90.7% | U251 CNS 112% | PC-3 prostate 95.6% | SK-MEL-5 melanoma 96.4% | UACC-62 melanoma 87% | LOX IMVI melanoma 96.6% | SK-MEL-28 melanoma 103%

COc1c(Cl)cc(Cl)c2ccc(C=C3C(=O)N(C)C(=O)N(C)C3=O)nc12
inactive: DU-145 prostate 108% | K-562 leukemia 100% | MALME-3M melanoma 107% | MDA-MB-231 breast 107% | SF-268 CNS 97.3% | SF-295 CNS 80.3% | SF-539 CNS 98.6% | UACC-257 melanoma 106% | HCT-15 colon 103% | HT29 colon 105% | SNB-75 CNS 98.6% | SNB-19 CNS 92% | U251 CNS 110% | PC-3 prostate 99.4% | SK-MEL-5 melanoma 101% | UACC-62 melanoma 102% | LOX IMVI melanoma 101% | SK-MEL-28 melanoma 109%
active: M14 melanoma -15.7%

O=S(=O)(NCCCNc1nccc(-c2c(-c3ccccc3)nc3occn23)n1)c1ccc(Cl)cc1
inactive: DU-145 prostate 85.5% | K-562 leukemia 50.6% | MALME-3M melanoma 91.8% | MDA-MB-231 breast 93.3% | SF-268 CNS 80% | SF-295 CNS 93.3% | SF-539 CNS 110% | UACC-257 melanoma 105% | M14 melanoma 71% | HCT-15 colon 79.8% | HT29 colon 47.5% | SNB-75 CNS 95.6% | SNB-19 CNS 97.8% | U251 CNS 86.6% | PC-3 prostate 72.1% | SK-MEL-5 melanoma 70.3% | UACC-62 melanoma 68.8% | LOX IMVI melanoma 72.7% | SK-MEL-28 melanoma 90%

Cc1ccccc1C(c1ccccc1)c1ccccc1C
inactive: DU-145 prostate 117% | K-562 leukemia 105% | MALME-3M melanoma 109% | MDA-MB-231 breast 104% | SF-268 CNS 99.7% | SF-295 CNS 97.7% | SF-539 CNS 106% | UACC-257 melanoma 71.3% | M14 melanoma 80.3% | HCT-15 colon 95.6% | HT29 colon 95.8% | SNB-75 CNS 79.5% | SNB-19 CNS 98.7% | U251 CNS 99.3% | PC-3 prostate 83.2% | SK-MEL-5 melanoma 77.8% | UACC-62 melanoma 100% | LOX IMVI melanoma 94.9% | SK-MEL-28 melanoma 103%

CC1=NNC(=O)C1CCC(=O)N/N=C(\C)c1ccc2ccccc2c1 (configuration not stated)
inactive: DU-145 prostate 102% | K-562 leukemia 97.6% | MALME-3M melanoma 120% | MDA-MB-231 breast 111% | SF-268 CNS 98.9% | SF-295 CNS 323% | SF-539 CNS 94.8% | UACC-257 melanoma 99.9% | M14 melanoma 113% | HCT-15 colon 107% | HT29 colon 116% | SNB-75 CNS 121% | SNB-19 CNS 114% | U251 CNS 109% | PC-3 prostate 94.9% | SK-MEL-5 melanoma 105% | UACC-62 melanoma 97.5% | LOX IMVI melanoma 99.5% | SK-MEL-28 melanoma 109%

CC(C)(C)OC(=O)N1C/C(=C\c2ccoc2)C(=O)/C(=C/c2ccoc2)C1
inactive: DU-145 prostate 109% | K-562 leukemia 29.3% | MALME-3M melanoma 92.6% | MDA-MB-231 breast 109% | SF-268 CNS 89.5% | SF-295 CNS 103% | SF-539 CNS 106% | UACC-257 melanoma 95.9% | M14 melanoma 94.2% | HCT-15 colon 99.6% | HT29 colon 98% | SNB-75 CNS 77% | SNB-19 CNS 96.5% | U251 CNS 88.2% | PC-3 prostate 89.5% | SK-MEL-5 melanoma 99.8% | UACC-62 melanoma 88.3% | LOX IMVI melanoma 90.7% | SK-MEL-28 melanoma 102%

CC(=O)OCC(=O)[C@@]1(O)CC[C@H]2[C@@H]3CC(=C(Br)Br)C4=CC(=O)CC[C@]4(C)[C@H]3C(=O)C[C@@]21C
inactive: DU-145 prostate 107% | K-562 leukemia 102% | MALME-3M melanoma 98.3% | MDA-MB-231 breast 86% | SF-268 CNS 89.8% | SF-295 CNS 76.7% | SF-539 CNS 98.4% | UACC-257 melanoma 67.6% | M14 melanoma 82.3% | HCT-15 colon 94.4% | HT29 colon 92.1% | SNB-75 CNS 81.2% | SNB-19 CNS 92.6% | U251 CNS 82.9% | PC-3 prostate 76.1% | SK-MEL-5 melanoma 95.2% | UACC-62 melanoma 82.5% | LOX IMVI melanoma 97.3% | SK-MEL-28 melanoma 102%

Cc1cccc(Oc2ccc(Nc3ncnc4ccc(NC(=O)CN(C)C)cc34)cc2Cl)c1
active: K-562 leukemia -8.94% | M14 melanoma -77.1% | HCT-15 colon -40.9% | HT29 colon 3.23% | LOX IMVI melanoma -78.1%
inactive: DU-145 prostate 34.5% | MALME-3M melanoma 25.9% | MDA-MB-231 breast 41.1% | SF-268 CNS 54.8% | SF-295 CNS 58.4% | SF-539 CNS 59.9% | UACC-257 melanoma 81.8% | SNB-75 CNS 66.4% | SNB-19 CNS 59.9% | U251 CNS 28.1% | PC-3 prostate 40.7% | SK-MEL-5 melanoma 39.9% | UACC-62 melanoma 102% | SK-MEL-28 melanoma 48.1%

From PubChem BioAssay (NCI)
